# The campaign covered roughly 310,000 compounds. About 14,000 (4.5%) showed an effect of 50% or more. The effect is printed as a negative number. For the sample, strong results were picked, then their nearest neighbours and some compounds at random.
# Target: human ether-à-go-go-related gene (hERG) potassium channel (human, UniProt Q12809)
# Experiment: primary screen, population patch clamp on CHO cells stably expressing hERG; higher = less effect of the substance
# 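Also: peak tail current of the secondary pulse compared with the same well before compound.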
# Chain of human ether-à-go-go-related gene (hERG) potassium channel (Q12809 whole entry, looked up): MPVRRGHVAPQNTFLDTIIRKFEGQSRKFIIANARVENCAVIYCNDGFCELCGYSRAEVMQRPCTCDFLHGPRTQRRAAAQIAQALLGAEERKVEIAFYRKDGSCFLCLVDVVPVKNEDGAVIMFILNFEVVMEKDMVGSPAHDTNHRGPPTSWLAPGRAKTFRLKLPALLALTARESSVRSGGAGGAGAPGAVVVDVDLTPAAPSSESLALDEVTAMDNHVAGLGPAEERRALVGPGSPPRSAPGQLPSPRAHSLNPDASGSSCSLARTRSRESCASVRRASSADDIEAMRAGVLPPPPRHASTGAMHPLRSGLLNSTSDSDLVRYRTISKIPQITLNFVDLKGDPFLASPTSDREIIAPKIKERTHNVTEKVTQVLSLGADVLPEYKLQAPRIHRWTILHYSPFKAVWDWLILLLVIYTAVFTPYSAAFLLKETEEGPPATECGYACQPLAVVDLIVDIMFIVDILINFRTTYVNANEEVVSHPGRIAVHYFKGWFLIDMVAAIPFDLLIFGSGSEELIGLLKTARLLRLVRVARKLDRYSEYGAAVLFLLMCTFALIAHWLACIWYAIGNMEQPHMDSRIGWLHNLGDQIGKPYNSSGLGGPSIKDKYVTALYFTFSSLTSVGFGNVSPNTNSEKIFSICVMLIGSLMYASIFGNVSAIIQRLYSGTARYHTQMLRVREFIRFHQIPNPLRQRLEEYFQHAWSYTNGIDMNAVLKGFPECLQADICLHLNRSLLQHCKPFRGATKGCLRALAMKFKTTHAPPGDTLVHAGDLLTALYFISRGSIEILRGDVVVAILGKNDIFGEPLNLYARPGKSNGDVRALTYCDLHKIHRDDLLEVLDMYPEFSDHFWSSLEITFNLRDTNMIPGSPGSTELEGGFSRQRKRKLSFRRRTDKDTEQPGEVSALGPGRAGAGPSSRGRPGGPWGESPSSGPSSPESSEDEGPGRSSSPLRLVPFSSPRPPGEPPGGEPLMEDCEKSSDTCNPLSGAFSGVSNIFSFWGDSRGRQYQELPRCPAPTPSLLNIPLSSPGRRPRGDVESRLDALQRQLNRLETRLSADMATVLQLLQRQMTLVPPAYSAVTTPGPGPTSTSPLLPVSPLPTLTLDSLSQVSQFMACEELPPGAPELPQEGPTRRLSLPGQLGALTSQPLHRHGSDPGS
row,SMILES,"hERG current change (%, negative = inhibition) at 10uM"
1,O=C(CSc1ncn[nH]1)Nc1ccc(Cl)c(Cl)c1,0.453%
2,CN(Cc1ccc(-n2cccn2)cc1)Cc1cn(C)nc1-c1ccccc1F,-74.9%
3,CN(C)C(CNC(=O)CSc1nc2ccccc2c(=O)n1Cc1ccco1)c1ccccc1 (centres unmarked),-67.1%
4,O=C(Nc1ccnn1C1CCN(Cc2ccc(OC(F)F)cc2)CC1)C1CCCC1,-75.3%
5,Cc1csc(NC(=O)CSc2ccc(-c3ccccn3)nn2)n1,-73.6%
6,Cc1ccc(C(=O)n2nc(-c3ccccc3)nc2NCc2ccco2)cc1,16%
7,Cc1cc(C(=O)N2CCN(c3ncccn3)CC2)cs1,-15.6%
8,CCC(C)(C)C1CCC(=NNC(=S)Nc2ccccc2)CC1 (centres unmarked),11.4%
9,Cc1cc(NC(=O)CSc2nnc(-c3ccco3)n2Cc2ccccc2)no1,-44.3%
10,COC(=O)c1sccc1NC(=O)Nc1ccccc1OC,-41.4%
11,N/C(=N\OC(=O)Cc1ccc([N+](=O)[O-])cc1)c1cccc(Br)c1,3.08%
12,COc1cc(C(=O)NCC2CCCO2)cc(OC)c1OC (centres unmarked),16.8%
13,CC1=NNC(=O)C1CC(=O)N/N=C/c1ccc(C)o1 (centres unmarked),10.7%
14,CCOC(=O)Nc1ccc2c(c1)nc(CN1CCCCC1)n2C,-7.84%
15,CC(=O)Nc1ccc(NC(=O)C2CCN(c3c(Cc4ccccc4)c(C)nc4ncnn34)CC2)cc1,2.74%
16,COc1ccc(/C=C/C(=O)NC(=S)NNC(=O)c2ccco2)cc1,13.8%
17,O=C(CCN1CCN(c2ccc(Cl)cc2)CC1)Nc1ccccc1F,-34%
18,NC(=O)c1nsc(C(=O)N(Cc2cccnc2)C(C(=O)NCc2ccc(F)cc2)c2ccc(F)cc2)c1N (centres unmarked),0.71%
19,Cc1nn(C(=O)c2ccco2)c(C)c1Sc1ccc([N+](=O)[O-])cc1,20.8%
20,O=c1nc(-c2ccccc2)c2ccccc2[nH]1,-1.29%
21,COc1ccc(NC(=S)N(CCCN2CCCCC2)Cc2cccs2)cc1,-61%
22,O=C(CN1CCN(S(=O)(=O)N2CCCCC2)CC1)Nc1cc(Cl)ccc1Cl,10.7%

row,SMILES,"hERG current change (%, negative = inhibition) at 10uM"
1,CN(C)CCCN(C(=O)c1ccc(S(=O)(=O)N2CCCCCC2)cc1)c1nc2ccc(Br)cc2s1.Cl,-22%
2,Clc1cccc(OCCCN2CCCC2)c1Cl,-55.5%
3,O=C(CCCC(=O)N1CCN(c2ccccc2F)CC1)c1ccccc1,-10.7%
4,Cc1ccc(S(=O)(=O)NC(=NC2CCCCC2)c2ccccc2)cc1,-55.2%
5,COCCCNCCCCOc1cccc(Br)c1.O=C(O)C(=O)O,-19.3%
6,COc1ccc(C(=O)N/N=C(/C)c2cccc(NC(=O)c3ccncc3)c2)cc1OC,8.48%
7,N=c1c2c3c(sc2ncn1Cc1ccco1)CCCCC3,-62%
8,CC(C)CCN1CCN(Cc2cccn2-c2cccnc2)CC1CCO (centres unmarked),-32.5%
9,O=C(Nc1cccc(NC(=O)c2ccc(Br)cc2)c1)c1ccccc1,18%
10,CCn1cnc2cc(NCc3cccc(OC)c3O)ccc21,-5.91%
11,NC(=O)C1(N2CCCCC2)CCN(C(=O)c2ccc(-n3cnnn3)cc2)CC1,-30.6%
12,CCn1c(SCC(=O)NC2CCCC2)nnc1-c1ccncc1,16.4%
13,O=C1CCCC2=C1C(Cc1ccccc1)C1=C(CCCC1=O)O2,-3.32%
14,O=C(O)CCSc1nnc(-c2ccccc2)n1-c1ccccc1,-3.32%
15,CCCCC[n+]1ccn(C2=C([O-])c3ccccc3C(=O)/C2=N\S(=O)(=O)c2ccc(Br)cc2)c1,-39.1%
16,CCOC(=O)c1cnc2c(C)c(Cl)ccc2c1NCCCN1CCOCC1,-49.2%
17,CN=C(Nc1cc(C)nn1-c1ccccc1)c1ccc(F)cc1,-9.94%
18,CCc1ccc(C2=NN(CCC(=O)N3CCC4(CC3)OCCO4)C(=O)CC2)cc1,-10.3%
19,O=S(=O)(Cc1ccccc1)Nc1ccc(F)cc1,7.05%
20,Cc1cccc(-n2ccnc2CN2CCN(C3CCCC3)C(CCO)C2)c1 (centres unmarked),-59.1%
21,COc1cc(/C=N/NC(=O)CCN2CCN(c3ccccc3)CC2)cc(OC)c1OC,-22.2%
22,CCOc1ccc(C(=O)Nc2cccc3nsnc23)cc1[N+](=O)[O-],5.23%

row,SMILES,"hERG current change (%, negative = inhibition) at 10uM"
1,COc1cc(/C=C/C(=O)O)cc(S(=O)(=O)Nc2ccc3nc(C)sc3c2)c1OC,26.5%
2,CCCCOc1ccc(N2CC(C(=O)NCc3ccco3)CC2=O)cc1 (centres unmarked),-14.5%
3,CCOC(=O)c1sc(C)c(C(=O)NC2CCCCC2)c1N,-4.79%
4,CCC(=O)Nc1cccc(NC(=O)CSc2nc3c(c(=O)n(C)c(=O)n3C)n2C)c1,18%
5,CN1CCN(C(=O)C2=C[C@@H](C3CCCCC3)C[C@@H](OCc3ccc(CO)cc3)O2)CC1,-13.6%
6,Cc1nc2c(nnn2Cc2ccccc2)c(=O)n1-c1ccccc1,0.475%
7,COc1ccc(CNC(=O)C[C@H]2C(=O)N(Cc3ccccc3)C[C@@H]2Cc2ccccc2)cc1,2.76%
8,Cc1c(N2C(=O)/C(=C\c3ccccc3O)SC2=S)c(=O)n(-c2ccccc2)n1C,30.5%
9,N#C/C(=C\N1CCN(Cc2ccc3c(c2)OCO3)CC1)c1nc2ccccc2s1,-52.8%
10,Cc1ccccc1-n1c(-c2ccoc2)nc2ccccc2c1=O,6.09%
11,CC(Cc1cccs1)NC(=O)Nc1ccccc1 (centres unmarked),0.115%
12,Cn1c(CCN2CCN(c3ccccn3)CC2)nc2cc(NC(=O)COc3ccc(Cl)cc3)ccc21,-22.7%
13,O=C(c1oc(=O)c2ccccc2c1-c1ccccc1)N1CCOCC1,-24.6%
14,COc1cccc(NC(=O)[C@H](NC(=O)[C@@H]2Cc3ccccc3CN2)c2ccccc2)c1,-76.4%
15,CCN(CC(=O)Nc1ccc(N2CCOCC2)cc1)C(=O)Cc1ccccc1,3.76%
16,OCCCC1CCCCN1Cc1nc(Cc2ccccc2Cl)no1 (centres unmarked),-78.9%
17,COc1ccc(OC)c(S(=O)(=O)N2CCCC(C(=O)NCCN3CCOCC3)C2)c1 (centres unmarked),21.2%
18,ClCC1NCC(c2ccccc2Cl)c2c1[nH]c1ccccc21 (centres unmarked),0.482%
19,CCOC(=O)c1sc(NC(=O)c2ccc(S(=O)(=O)N3CCOCC3)cc2)nc1-c1ccccc1,-27.6%
20,CC(C)(C(N)=O)N1CCN(c2ncc(C(F)(F)F)cc2Cl)CC1,-42.4%
21,CCCn1c(NCc2cccs2)nc2ccccc21,-29.3%

# Source: PMC4336329 (PLoS ONE, 2015)
